Assay [1] has as its system Human papillomavirus type 1a protein E7 (residues 44-93). As to the kind of experiment: small molecules binding HPV E7 44-93 – biochemical, small-molecule microarray, residues 44-93, 635 nm fluorescence, primary screen (AID 1108).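 Also: E7 fragment applied at 1 µg/mL in TBST for 1 h at 4 C; score combines spot fluorescence with its signal to noise ratio.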 The note with it: fluorescence 635 nm, higher = more signal.
Assay [2] can be described thus: hepatitis C replication reporter changes, two-sided – Huh7 cells, luciferase reporter, HCV replication inhibitor project, primary screen (AID 1109).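 Also: huh7 hepatoma cells harbouring a luciferase neomycin HCV replicon reporter; luciferase luminescence as measure of HCV replicon replication; test concentration not given here.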 The note with it: Huh7 HCV replicon luciferase reporter, 48 h; higher = more signal. (In general: Reporter assays use an easily measured gene product as a stand-in for the process of interest.)
In assay [3] the target is Left-right determination factor 2 (Homo sapiens) (UniProt O00292). The assay can be described thus: small molecules binding LEFTY2 protein – biochemical, small-molecule microarray, 635 nm fluorescence scan, primary screen (AID 1110). Particulars: higher = more signal.
Sequence of Left-right determination factor 2 (Homo sapiens) (O00292 whole entry, looked up): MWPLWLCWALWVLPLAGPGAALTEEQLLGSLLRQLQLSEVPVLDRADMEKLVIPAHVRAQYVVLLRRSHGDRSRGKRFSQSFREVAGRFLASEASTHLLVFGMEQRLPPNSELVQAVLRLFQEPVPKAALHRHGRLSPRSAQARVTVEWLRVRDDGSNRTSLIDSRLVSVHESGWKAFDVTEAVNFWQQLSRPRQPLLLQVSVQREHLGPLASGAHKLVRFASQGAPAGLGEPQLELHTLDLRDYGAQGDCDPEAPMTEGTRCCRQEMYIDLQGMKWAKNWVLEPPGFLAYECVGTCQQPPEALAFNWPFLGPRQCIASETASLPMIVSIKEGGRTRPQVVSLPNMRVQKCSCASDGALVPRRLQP
The target in assay [4] is Calmodulin-1 (Homo sapiens) (UniProt P0DP23). The assay can be described thus: small molecules binding calmodulin-1 with EGTA – biochemical, small-molecule microarray, Cy5-labelled CALM1, profiling panel (AID 1111).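 Also: labelled calmodulin applied in Tris saline Tween buffer holding calcium plus EGTA and DTT.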 Particulars: Cy5-CALM1 binding fluorescence, higher = more signal.
For assay [5] the target is unchanged. The assay can be described thus: small molecules binding Ca-loaded calmodulin-1 – biochemical, small-molecule microarray, Cy5-labelled CALM1, plus calcium, artefact control for SMM control-protein annotation, profiling panel (AID 1112).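 Also: score merges spot fluorescence with signal to noise from triplicate slides.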 The note with it: Cy5-CALM1 binding fluorescence, higher = more signal.
Assay [6] in a line: probe aWnt5a binding to arrayed compounds – biochemical, biotinylated probe, 635/667 nm fluorescence, primary screen (AID 1113).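 Also: score merges 667 nm fluorescence intensity with signal-to-noise per printed feature.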 The note with it: small-molecule microarray, higher = more signal.
Assay [7] in a line: probe aShh binding to arrayed compounds – biochemical, biotinylated probe, 635/667 nm fluorescence, primary screen (AID 1114).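 Also: probe is biotin-labelled aShh protein from a stem cell growth factor screen; measures binding of labelled protein to compounds printed on the slide; score merges feature fluorescence at 667 nm with signal-to-noise.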 The note with it: small-molecule microarray, higher = more signal.
Assay [8] in a line: probe aNog binding to arrayed compounds – biochemical, biotinylated probe, 635/667 nm fluorescence, primary screen (AID 1115).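 Also: probe is biotinylated aNog protein used at 0.15 µg/mL for 1 h at 4 C; z-score combines 667 nm fluorescence of each spot with its signal to noise.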 Particulars: small-molecule microarray, higher = more signal.
Assay [9] addresses Torsin-1A-interacting protein 1 (Homo sapiens) (UniProt Q5JTV8). As to the kind of experiment: compound microarray binding of lysate hLAP1 – cell lysate, small-molecule microarray, COS7 lysate, 635/667 nm fluorescence, primary screen (AID 1116). Particulars: 635 nm fluorescence, higher = more signal.
Assay [10] has as its target Alpha-bungarotoxin (Bungarus multicinctus) (UniProt P60615). As to the kind of experiment: compounds binding labelled alpha-BTX control protein – biochemical, small-molecule microarray, Alexa647 label, 635/667 nm fluorescence, artefact control for SMM control protein annotation, profiling panel (AID 1117). The note with it: alpha-BTX-A647 binding fluorescence, higher = more signal.

Another assay concerns the target Albumin (Bos taurus) (UniProt P02769). The assay can be described thus: compounds binding labelled BSA control protein – biochemical, small-molecule microarray, Alexa647 label, 635/667 nm fluorescence, artefact control for SMM control protein annotation, profiling panel (AID 1118).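 Also: score merges 667 nm emission intensity and signal-to-noise per printed compound spot.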 The note with it: BSA-A647 binding, fluorescence 635 nm, higher = more signal.
A short description of assay [11]: probe aXIP binding to arrayed compounds – biochemical, NeuroSMM set, 635/667 nm fluorescence, primary screen (AID 1119).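 Also: probe is the protein aXip251-270 applied at 1 µg/mL to compound-printed slides; binding of probe to printed compounds measured as 667 nm fluorescence plus signal to noise.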 Particulars: small-molecule microarray, higher = more signal, called active from +8 up or from −8 down.
Assay [12] can be described thus: probe aNOTCH3 binding on compound microarray – biochemical, small-molecule microarray, 635/667 nm fluorescence, primary screen (AID 1120).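 Also: probe is a biotin-tagged antibody raised against NOTCH3 rather than NOTCH3 protein; score merges spot fluorescence near 667 nm with spot signal to noise.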 The note with it: higher = more signal.
The nature of assay [13]: probe aNOTCH2 binding on compound microarray – biochemical, small-molecule microarray, 635/667 nm fluorescence, primary screen (AID 1121).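 Also: score merges feature fluorescence read at 667 nm with its signal to noise.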 Particulars: higher = more signal.
For assay [14], the target named is Carbonic anhydrase 2 (Homo sapiens) (UniProt P00918). The assay can be described thus: compounds binding carbonic anhydrase 2 – biochemical, small-molecule microarray, Alexa647-labelled CAII, profiling panel (AID 1122). Particulars: CAII-A647 binding fluorescence, higher = more signal.
Assay [15] in a line: COS7 lysate on small-molecule microarray, probe aHis, 635 nm (AID 1123).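 Also: z-score combines 667nm fluorescence intensity with signal-to-noise per printed compound spot.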 Particulars: COS7 cell lysate, fluorescence, higher = more signal.
Assay [16] can be described thus: probe aLAP1 signal on lysate-treated microarray – cell lysate, small-molecule microarray, COS7 lysate, primary screen (AID 1124).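 Also: lysate comes from COS7 cells expressing LAP1 and is applied at 0.3 µg/mL; score merges spot fluorescence near 667 nm with signal-to-noise over triplicate slides.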 Particulars: probe aLAP1, fluorescence, higher = more signal.
For another assay, the system named is Sam68 (KHDRBS1). As to the kind of experiment: compounds binding KHDRBS1 protein – biochemical, small-molecule microarray, 635 nm fluorescence, primary screen (AID 1125).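 Also: score merges 667 nm channel intensity with signal to noise over triplicate slides.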 Particulars: higher = more signal.
The subject of assay [17] is Chordin-like protein 2 (CHRDL2). As to the kind of experiment: compounds binding chordin-like 2 – biochemical, small-molecule microarray, 635 nm fluorescence, primary screen (AID 1126).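 Also: printed compound slides probed with Chrdl2 protein at 4 µg/mL for 1 h at 4 C; score merges 667 nm emission intensity with signal to noise over three replicate slides.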 Particulars: fluorescence 635 nm, higher = more signal.
The target of assay [18] is Concanavalin-A (Canavalia ensiformis) (UniProt P02866). As to the kind of experiment: compounds binding concanavalin A lectin – biochemical, small-molecule microarray, Alexa647 label, 635 nm, artefact control for SMM control protein annotation, primary screen (AID 1127).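 Also: z combines 667 nm emission intensity with signal-to-noise across three replicate slides.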 Particulars: ConA-A647 binding fluorescence, higher = more signal.
Sequence of Concanavalin-A (Canavalia ensiformis) (P02866 whole entry, looked up): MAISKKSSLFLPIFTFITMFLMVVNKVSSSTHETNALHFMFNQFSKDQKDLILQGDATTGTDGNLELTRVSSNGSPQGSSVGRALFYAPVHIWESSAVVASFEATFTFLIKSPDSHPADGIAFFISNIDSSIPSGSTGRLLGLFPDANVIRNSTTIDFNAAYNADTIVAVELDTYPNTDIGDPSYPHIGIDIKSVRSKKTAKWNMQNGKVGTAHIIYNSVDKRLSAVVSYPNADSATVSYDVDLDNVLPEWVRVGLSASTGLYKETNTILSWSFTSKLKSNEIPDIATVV

Molecules are shown by their SMILES. Active and inactive are the calls of the source.

Sequence of Albumin (Bos taurus) (P02769 whole entry, looked up): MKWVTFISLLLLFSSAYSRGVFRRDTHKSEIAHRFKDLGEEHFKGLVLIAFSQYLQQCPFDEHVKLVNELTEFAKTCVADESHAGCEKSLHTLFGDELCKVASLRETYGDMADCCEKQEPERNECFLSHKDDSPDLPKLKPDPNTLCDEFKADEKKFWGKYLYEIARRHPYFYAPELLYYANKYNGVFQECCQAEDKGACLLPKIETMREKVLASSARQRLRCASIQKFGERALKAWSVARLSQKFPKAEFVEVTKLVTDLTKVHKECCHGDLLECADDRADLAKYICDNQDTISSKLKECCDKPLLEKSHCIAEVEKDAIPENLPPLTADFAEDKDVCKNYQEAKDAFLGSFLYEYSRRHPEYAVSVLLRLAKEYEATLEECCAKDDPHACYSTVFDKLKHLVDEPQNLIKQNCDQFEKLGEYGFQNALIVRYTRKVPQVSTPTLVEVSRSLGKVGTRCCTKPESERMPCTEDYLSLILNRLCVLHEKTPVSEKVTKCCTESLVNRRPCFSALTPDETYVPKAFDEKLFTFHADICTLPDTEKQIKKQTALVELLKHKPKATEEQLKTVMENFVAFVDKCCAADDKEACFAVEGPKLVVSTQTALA
Sequence of Torsin-1A-interacting protein 1 (Homo sapiens) (Q5JTV8 whole entry, looked up): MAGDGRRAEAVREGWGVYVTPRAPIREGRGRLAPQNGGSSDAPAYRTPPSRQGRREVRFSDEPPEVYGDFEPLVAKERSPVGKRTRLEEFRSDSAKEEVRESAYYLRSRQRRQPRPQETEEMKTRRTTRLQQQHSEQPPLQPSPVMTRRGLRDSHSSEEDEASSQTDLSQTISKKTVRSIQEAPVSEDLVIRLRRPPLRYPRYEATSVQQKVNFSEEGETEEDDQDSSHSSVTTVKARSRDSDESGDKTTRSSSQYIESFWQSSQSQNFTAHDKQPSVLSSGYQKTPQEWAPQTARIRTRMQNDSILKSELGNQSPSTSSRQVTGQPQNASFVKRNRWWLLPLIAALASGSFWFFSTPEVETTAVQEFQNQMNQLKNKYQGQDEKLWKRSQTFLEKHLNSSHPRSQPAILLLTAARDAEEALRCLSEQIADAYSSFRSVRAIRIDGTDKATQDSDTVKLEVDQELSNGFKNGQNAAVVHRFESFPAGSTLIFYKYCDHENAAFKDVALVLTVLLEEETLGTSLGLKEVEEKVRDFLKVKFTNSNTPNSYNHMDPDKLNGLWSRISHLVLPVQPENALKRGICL
Sequence of Alpha-bungarotoxin (Bungarus multicinctus) (P60615 whole entry, looked up): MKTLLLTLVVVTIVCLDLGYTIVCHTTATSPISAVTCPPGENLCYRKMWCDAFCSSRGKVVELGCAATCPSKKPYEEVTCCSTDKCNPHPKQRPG

With `C=CCC(OC(C)=O)[C@@H]1[C@@H](N(Cc2ccc(-c3ccccc3)cc2)C(=O)c2cccc3ccccc23)c2cc(OCCCO)ccc2N1C(=O)Cc1ccc2ccccc2c1` (stereo not given in full), the composite z-score in [1] was -0.106; in assay [3], -0.304; in assay [4], -0.29; in [5], 0.842; in assay [6] it was -0.108; in [7], -0.243. In addition, the composite z-score in assay [8] was -0.225; in [9], 0.0247; in assay [10], 0.528; with Albumin (Bos taurus) it was 0.413; in assay [12], -0.0345; in assay [13], -0.0891. The composite z-score in [14] is -0.0417; in assay [15], 0.321; in assay [16], 0.194; in the assay with Sam68 (KHDRBS1), -0.35; in [17] it was -0.133; in assay [18] it was -0.353. The compound further had a z-score in [2] of -0.374. For the same compound, the composite Z-score in assay [11] is -0.277 (inactive).

Take `Cc1ccc(S[C@]2(C(=O)NCC(C)C)CC(=O)N(Cc3ccccc3Cl)[C@@H]2c2ccc(CO)cc2I)cc1`: the composite z-score was 0.409 in assay [1]; -1.16 in [3]; -0.363 in assay [4]; -0.0595 in assay [5]; 0.31 in assay [6]; -0.221 in assay [7]. In addition, the composite z-score in [8] was 0.515; in assay [9], 0.359; in assay [10], 1.48; with Albumin (Bos taurus), -0.253; in assay [12] it was -0.179; in assay [13], -0.127. The composite z-score in assay [14] was 0.763; in assay [15] it was 0.363; in [16] it was 0.142; in the assay on Sam68 (KHDRBS1), 0.245; in assay [17], -0.332; in assay [18], -0.395. In assay [2], this compound gave a z-score of -1.55. In addition, the composite Z-score in assay [11] was 0.0894 (inactive).

With `COCCOC(=O)N1C(=O)[C@@]2(c3cc(C#CC4(O)CCCCCC4)ccc31)[C@H](C(=O)N1CCCCCCC1)[C@H]1C(=O)O[C@H](c3ccccc3)[C@H](c3ccccc3)N1[C@@H]2c1ccc(OCCO)cc1`, the composite z-score in [1] came to 1.33; in [3] it was 1.52; in assay [4], 2.33; in assay [5] it was 1.01; in [6], 1.12; in assay [7] it was 2.59. For the same compound, the composite z-score was 2.98 in assay [8]; 4.12 in assay [9]; 2.89 in assay [10]; 0.513 with Albumin (Bos taurus); 1.73 in assay [12]; 0.819 in assay [13]. Further, the composite z-score was 0.705 in assay [14]; 3.34 in assay [15]; 1.35 in assay [16]; 1.29 in the assay on Sam68 (KHDRBS1); 1.52 in assay [17]; 1.14 in assay [18]. In addition, in assay [2], the z-score is -1.74. Besides, the composite Z-score in [11] is 3.82 (inactive).

Turning to `C=CCOC(=O)[C@H]1[C@@H]2C(=O)O[C@@H](c3ccccc3)[C@@H](c3ccccc3)N2[C@@H](c2ccc(OCCOC(=O)[C@H]3C[C@H]4C(=O)N[C@@H](Cc5ccccc5)C(=O)N4[C@H]3c3ccc(O)cc3)cc2)[C@]12C(=O)Nc1ccc(I)cc12`, the composite z-score in assay [1] is 1.39; in assay [3], 0.537; in assay [4] it was 0.43; in assay [5], 0.0144; in [6], 0.0169; in [7] it was -0.333. Also, the composite z-score in assay [8] was -0.174; in assay [9], 0.791; in [10], 0.897; with Albumin (Bos taurus) it was -0.175; in assay [12], 0.189; in [13], -0.11. For the same compound, the composite z-score was determined as 0.28 in assay [14]; 1.78 in assay [15]; 0.428 in assay [16]; 1.3 in the assay with Sam68 (KHDRBS1); 1.23 in assay [17]; 1.14 in assay [18]. Besides, the z-score in assay [2] was -1.41. Besides, the composite Z-score in [11] is 0.341 (inactive).

In the case of `COc1cc(CO)cc(I)c1O[C@H]1C=C(C(=O)NCCO)C[C@@H](N(CC2CCCCC2)C(=O)c2ccc(C(F)(F)F)cc2)[C@@H]1O`, the composite z-score is 1.15 in [1]; 0.402 in assay [3]; 0.0208 in assay [4]; -0.21 in assay [5]; -0.087 in [6]; -0.2 in assay [7]. Further, the composite z-score in [8] was -0.144; in assay [9] it was 0.465; in [10], -0.8; with Albumin (Bos taurus) it was 0.388; in assay [12], -0.0921; in assay [13], -0.147. Moreover, the composite z-score amounted to 0.055 in assay [14]; 0.461 in [15]; 0.621 in assay [16]; 1.27 in the assay with Sam68 (KHDRBS1); 0.398 in assay [17]; 0.352 in [18]. Besides, the z-score in assay [2] is -1.54. Moreover, in assay [11], the composite Z-score was 0.527 (inactive).

Take `COc1cc2c(cc1OC)CN(C(=O)[C@@H]1[C@H]3C(=O)O[C@H](c4ccccc4)[C@H](c4ccccc4)N3[C@H](c3ccccc3OCCO)[C@@]13C(=O)Nc1ccc(C#CC4(O)CCCCCC4)cc13)CC2`: the composite z-score in assay [1] was 1.35; in [3], 0.246; in assay [4], 0.545; in [5], 0.222; in assay [6] it was -0.0685; in assay [7], 0.0048. Besides, the composite z-score in [8] is 0.151; in assay [9], 1.34; in [10], 1.56; with Albumin (Bos taurus), 0.319; in [12], 0.0316; in assay [13], -0.0859. Also, the composite z-score is 0.527 in assay [14]; 1.48 in [15]; 0.829 in assay [16]; 1.3 in the assay with Sam68 (KHDRBS1); 0.334 in assay [17]; 1.13 in assay [18]. For the same compound, in assay [2], the z-score is -2.18. The composite Z-score in assay [11] is 0.428 (inactive).

The values above are taken from PubChem BioAssay.
